This assay relates to U-2932. Briefly: growth inhibition by drug plus 177Lu-lilotomab satetraxetan (1 - RLU/untreated control) (fraction); higher = stronger inhibition. Conditions: 10 nM; time (day): 6; 177Lu-lilotomab satetraxetan 1 ug/ml. In short, it runs like this: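 RIVA or U-2932 cells, untreated or pretreated 18 h with a radiolabelled anti-CD37 antibody conjugate (~600 MBq/mg; 0.5 µg/ml RIVA, 1 µg/ml U-2932), were washed and seeded at 3,000 cells/well on plates pre-printed with the Selleck Cambridge Cancer Compound library. Doses were 10/100 nM (RIVA) or 10/1,000 nM (U-2932). RealTime-Glo luminescence was read daily from day 3 after 1 h at 37°C. Growth inhibition is 1 − RLU/mean of 48 untreated no-drug wells per plate.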
Consider `COc1ccc(S(=O)(=O)Nc2cccnc2Nc2ccc(O)cc2)cc1`, for which the “growth inhibition by drug plus 177Lu-lilotomab satetraxetan” value was found to be 0.105.
The result for `C[C@]12CCC(=O)C=C1CC[C@@H]1[C@@H]2[C@@H](O)C[C@@]2(C)[C@H]1CC[C@]2(O)C(=O)CO` [Hydrocortisone (Cortisol)] reads 0.139; that for `COc1cc(OC2CCN(C)CC2)ccc1Nc1ncc2c(n1)n(C1CCCC1)c(=O)n2C`, 0.102; that for `Nc1nc(F)nc2c1ncn2[C@@H]1O[C@H](CO)[C@@H](O)[C@@H]1O` [Fludarabine (Fludara)], 0.16.
In the case of `Nc1nc(Nc2ccc(S(N)(=O)=O)cc2)nn1C(=O)c1c(F)cccc1F` it was 0.137; in that of `Nc1ncn([C@@H]2O[C@H](CO)[C@@H](O)[C@H]2O)c(=O)n1` [Azacitidine (Vidaza)], -0.00849; in that of `COc1cc2nccc(Oc3ccc(NC(=O)NC4CC4)c(Cl)c3)c2cc1C(N)=O` [E7080 (Lenvatinib)], 0.0795.
The result for `Nc1ccn([C@@H]2O[C@H](CO)[C@@H](O)[C@@H]2O)c(=O)n1` [Cytarabine] reads -0.0601; that for `Nc1cccc2c1C(=O)N(C1CCC(=O)NC1=O)C2=O` (configuration not stated) [Pomalidomide], 0.147.
As to `CN(C)c1nc(N(C)C)nc(N(C)C)n1` [Altretamine (Hexalen)], the “growth inhibition by drug plus 177Lu-lilotomab satetraxetan” value was -0.0604.
In the case of `Cc1[nH]c(/C=C2\C(=O)Nc3ccc(S(=O)(=O)N(C)c4cccc(Cl)c4)cc32)c(C)c1C(=O)N1CCN(C)CC1` it was 0.0845; in that of `O=C(O[C@@H]1Cc2c(O)cc(O)cc2O[C@@H]1c1cc(O)c(O)c(O)c1)c1cc(O)c(O)c(O)c1` [(-)-Epigallocatechin gallate], -0.022.

(Values after the supplement of paper PMC6897291.)
